Calls of active or inactive are those of the source. Unless noted, calls come from the whole dose curve; as a rule, active = well fitted curve in the direction sought with a large enough effect in the repeat runs; inconclusive = weak or mixed curves; inactive = flat fitted curve, though single readings scatter.
Assays:
[1] = qHTS assay to test for compound auto fluorescence at 535 nm (green) in HEK293 cells (AID 720680)
[2] = qHTS assay to test for compound auto fluorescence at 460 nm (blue) in HEK293 cell free culture (AID 720681)
Summary of the method: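 Compounds were added to cell-free DMEM with 10% FBS and fluorescence read directly. The blue channel used 405 nm excitation and 460 nm emission, with triamterene as the reference fluorophore.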

[3] = qHTS assay to test for compound auto fluorescence at 535 nm (green) in HEK293 cell free culture (AID 720682)
Summary of the method: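 Using fluorescein as calibrant, autofluorescence was quantified at 485/535 nm in cell-free DMEM containing 10% FBS after pintool addition of compound or vehicle.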

[4] = qHTS assay to test for compound auto fluorescence at 590 nm (red) in HEK293 cell free culture (AID 720683)
Summary of the method: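 Cell-free wells of DMEM with 10% FBS received compound, and intrinsic fluorescence was read at excitation/emission 540/590 nm. Values expressed as equivalence to Rose Bengal sodium.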

[5] = qHTS assay to test for compound auto fluorescence at 590 nm (red) in HepG2 cell free culture (AID 720684)
Summary of the method: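 Compounds are added to culture medium (MEM, 10% FBS) lacking cells, then fluorescence is read at excitation 540 nm, emission 590 nm, with Rose Bengal sodium as the equivalency standard.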

[6] = qHTS assay to test for compound auto fluorescence at 460 nm (blue) in HepG2 cell free culture (AID 720685)
Summary of the method: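 Compound (23 nL) or DMSO pinned into cell-free MEM with 10% FBS; blue fluorescence read at 405/460 nm excitation/emission, expressed as auto-fluorescence equivalency to triamterene.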

[7] = qHTS assay to test for compound auto fluorescence at 535 nm (green) in HepG2 cell free culture (AID 720686)
[8] = qHTS assay to test for compound auto fluorescence at 460 nm (blue) in HepG2 cells (AID 720687)
Summary of the method: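 HepG2 cells in MEM with 10% FBS, attached overnight at 37 C, were exposed to compound or DMSO for 1 hr at 37 C, 5% CO2. Blue fluorescence was read at 405/460 nm, with triamterene as reference fluorophore.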

[9] = biological target: Glucocorticoid receptor (Homo sapiens) (UniProt P04150); experiment: qHTS assay to identify small molecule agonists of the glucocorticoid receptor (GR) signaling pathway (AID 720691; active = well fitted activation curve with a large enough effect in the signal ratio in the repeat runs, not every such curve was filed as active; inconclusive = weak or mixed curves, or effect the other way; inactive = no such curve, though single readings can be large or run the other way; the % refers to the signal ratio; note: potency is the fitted concentration of half-maximal effect)
Summary of the method: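 Fluorescence intensity from LiveBLAzer B/G FRET substrate (2 h, room temperature) reports beta-lactamase expression driven by the glucocorticoid response element in GR-bla HeLa cells after 18 h compound exposure at 37 C.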

[10] = biological target: Glucocorticoid receptor (Homo sapiens) (UniProt P04150); experiment: qHTS assay to identify small molecule antagonists of the glucocorticoid receptor (GR) signaling pathway (AID 720692; active = well fitted inhibition curve with a large enough effect in the signal ratio in the repeat runs, not every such curve was filed as active; inconclusive = weak or mixed curves, or effect the other way; inactive = no such curve, though single readings can be large or run the other way; the % refers to the signal ratio)
Summary of the method: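 HeLa GR-bla cells; cmpd + dex 5 nM final, 18 h 37 C; LiveBLAzer B/G FRET substrate 2 h RT; fluorescence intensity read. Antagonist mode, qHTS.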
% is set by controls: 0 for no effect and ±100 for the full control effect.

Glucocorticoid receptor (Homo sapiens), sequence (P04150 whole entry, looked up): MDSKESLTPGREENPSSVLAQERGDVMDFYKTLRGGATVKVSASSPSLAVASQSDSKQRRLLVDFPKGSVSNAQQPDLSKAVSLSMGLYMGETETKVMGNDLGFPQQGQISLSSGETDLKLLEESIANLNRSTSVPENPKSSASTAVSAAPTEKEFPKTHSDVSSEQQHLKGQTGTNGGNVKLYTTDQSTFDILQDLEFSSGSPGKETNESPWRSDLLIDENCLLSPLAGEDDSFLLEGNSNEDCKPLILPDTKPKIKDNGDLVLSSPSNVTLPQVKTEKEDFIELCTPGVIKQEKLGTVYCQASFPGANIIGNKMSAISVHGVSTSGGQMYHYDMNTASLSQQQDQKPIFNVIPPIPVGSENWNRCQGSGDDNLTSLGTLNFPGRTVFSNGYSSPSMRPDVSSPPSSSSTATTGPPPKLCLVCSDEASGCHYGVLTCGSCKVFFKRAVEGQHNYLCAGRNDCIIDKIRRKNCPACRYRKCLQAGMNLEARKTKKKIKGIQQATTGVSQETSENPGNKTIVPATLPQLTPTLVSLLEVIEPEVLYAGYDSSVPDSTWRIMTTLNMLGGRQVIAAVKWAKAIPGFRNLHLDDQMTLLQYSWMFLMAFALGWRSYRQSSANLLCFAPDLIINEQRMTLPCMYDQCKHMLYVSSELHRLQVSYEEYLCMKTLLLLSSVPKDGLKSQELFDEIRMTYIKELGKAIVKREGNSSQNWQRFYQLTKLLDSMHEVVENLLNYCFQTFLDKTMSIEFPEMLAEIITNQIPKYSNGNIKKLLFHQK

COc1cc(C(C)=O)ccc1OCCCN1CCC(c2noc3cc(F)ccc23)CC1
inactive: outcome [1] | Potency [2] | outcome [3] | outcome [4] | outcome [5] | Potency [6] | outcome [7] | Potency [8] | Potency [9] | Potency [10]

CCOC(=O)C(C)O (centres undefined)
inactive: outcome [1] | Potency [2] | outcome [3] | outcome [4] | outcome [5] | Potency [6] | outcome [7] | Potency [8] | Potency [9]

CC(C)(C(=O)c1cccnc1)c1cccnc1
inactive: fluorescence, % of fluorescein [1] 0.0635% [at 18.6 µM] | fluorescence, % of fluorescent control [2] -0.108% [at 18.6 µM] | activity change [3] 0.0185% [at 18.6 µM] | fluorescence, % of fluorescent control [4] 0.0451% [at 18.6 µM] | fluorescence, % of Rose Bengal [5] 0.0034% [at 18.6 µM] | fluorescence, % of fluorescent control [6] -0.0441% [at 18.6 µM] | fluorescence, % of fluorescein control [7] 0.0796% [at 18.6 µM] | fluorescence, % of fluorescent control [8] -0.0372% [at 18.6 µM] | Potency [9] | Potency [10]

CCCCCCC(CO)CCCC (centres undefined)
inactive: outcome [1] | Potency [2] | outcome [3] | outcome [4] | outcome [5] | Potency [6] | outcome [7] | Potency [8] | Potency [9]

O=C(O)c1cccc(Oc2ccccc2)c1
inactive: outcome [1] | Potency [2] | outcome [3] | outcome [4] | outcome [5] | Potency [6] | outcome [7] | Potency [8] | Potency [9]

O=C(O)CCCc1c[nH]c2ccccc12
inactive: outcome [1] | Potency [2] | outcome [3] | outcome [4] | outcome [5] | Potency [6] | outcome [7] | Potency [8] | Potency [9]

CC(C)COC(=O)COc1cc(Cl)c(Cl)cc1Cl
inactive: outcome [1] | Potency [2] | outcome [3] | outcome [4] | outcome [5] | Potency [6] | outcome [7] | Potency [8] | Potency [9]

COc1ccc(N)c([N+](=O)[O-])c1
inactive: outcome [1] | Potency [2] | outcome [3] | outcome [4] | outcome [5] | Potency [6] | outcome [7] | Potency [8] | Potency [9]

CS(=O)(=O)c1ccc([C@@H](C[C@H]2CCC(=O)C2)C(=O)Nc2cnccn2)cc1Cl
inactive: outcome [1] | Potency [2] | outcome [3] | outcome [4] | outcome [5] | Potency [6] | outcome [7] | Potency [8] | Potency [9] | Potency [10]

CC(=O)OCC(=O)[C@@]1(OC(C)=O)[C@@H](C)C[C@H]2[C@@H]3C[C@H](F)C4=CC(=O)C=C[C@]4(C)[C@@]3(F)[C@@H](O)C[C@@]21C
active: Potency [9] 37.9 nM [inconclusive]
inactive: outcome [1] | Potency [2] | outcome [3] | outcome [4] | outcome [5] | Potency [6] | outcome [7] | Potency [8]

CCC(=O)OCc1ccc(OC)cc1
inactive: outcome [1] | Potency [2] | outcome [3] | outcome [4] | outcome [5] | Potency [6] | outcome [7] | Potency [8] | Potency [9] | Potency [10]

Cc1cn([C@H]2C[C@H](F)[C@@H](CO)O2)c(=O)[nH]c1=O
inactive: outcome [1] | Potency [2] | outcome [3] | outcome [4] | outcome [5] | Potency [6] | outcome [7] | Potency [8] | Potency [9] | Potency [10]

CC(C)(C)S
inactive: outcome [1] | Potency [2] | outcome [3] | outcome [4] | outcome [5] | Potency [6] | outcome [7] | Potency [8] | Potency [9]

Cc1ccc(Nc2c(F)cccc2Cl)c(CC(=O)O)c1
inactive: outcome [1] | Potency [2] | outcome [3] | outcome [4] | outcome [5] | Potency [6] | outcome [7] | Potency [8] | Potency [9]

C=C(C)C(=O)OCCC(F)(F)C(F)(F)C(F)(F)C(F)(F)C(F)(F)C(F)(F)F
inactive: outcome [1] | Potency [2] | outcome [3] | outcome [4] | outcome [5] | Potency [6] | outcome [7] | Potency [8] | Potency [9]

O=C(CCS)OCC(COC(=O)CCS)(COC(=O)CCS)COC(=O)CCS
inactive: outcome [1] | Potency [2] | outcome [3] | outcome [4] | outcome [5] | Potency [6] | outcome [7] | Potency [8] | Potency [9]

CCC(Cl)CC(Cl)C(Cl)C(Cl)C(Cl)C(C)Cl (centres undefined)
inactive: fluorescence, % of fluorescein [1] 0.0197% [at 13.4 µM] | fluorescence, % of fluorescent control [2] 0.102% [at 13.4 µM] | activity change [3] -0.0067% [at 13.4 µM] | fluorescence, % of fluorescent control [4] -0.0269% [at 13.4 µM] | fluorescence, % of Rose Bengal [5] 0.0345% [at 13.4 µM] | fluorescence, % of fluorescent control [6] 0.066% [at 13.4 µM] | fluorescence, % of fluorescein control [7] -0.002% [at 13.4 µM] | fluorescence, % of fluorescent control [8] 0.0691% [at 13.4 µM] | activation [9] -0.909% [at 15 µM]

O=[N+]([O-])c1ccc2ncccc2c1
inactive: outcome [1] | Potency [2] | outcome [3] | outcome [4] | outcome [5] | Potency [6] | outcome [7] | Potency [8] | Potency [9]

SCCc1cnccn1
inactive: outcome [1] | Potency [2] | outcome [3] | outcome [4] | outcome [5] | Potency [6] | outcome [7] | Potency [8] | Potency [9]

CNCc1ccc(NC(=O)c2c[nH]c3c2C(=O)CCC3)cc1
inactive: outcome [1] | Potency [2] | outcome [3] | outcome [4] | outcome [5] | Potency [6] | outcome [7] | Potency [8] | Potency [9]

O=S(=O)(Cl)c1c(Cl)cccc1Cl
inactive: outcome [1] | Potency [2] | outcome [3] | outcome [4] | outcome [5] | Potency [6] | outcome [7] | Potency [8] | Potency [9] | Potency [10]

CCN(CC)CCOC(=O)C(c1ccccc1)c1ccccc1
inactive: outcome [1] | Potency [2] | outcome [3] | outcome [4] | outcome [5] | Potency [6] | outcome [7] | Potency [8] | Potency [9]

— PubChem BioAssay (Tox21)
